Data from PubChem BioAssay (NCATS).
Inconclusive results are not listed. Calls of active or inactive are those of the source. The call rests on the fitted dose curve; in most records, active means well fitted curve in the direction sought with a large enough effect; inconclusive means small, poorly fitted or top-dose-only effect, or another doubt; inactive means no such curve, though single readings can be large; an effect the other way counts as inactive or inconclusive.

Test: Cellular Toxicity (caspase-3) N2a (AID 665);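 further: compound exposure lasted 16 h at 37 °C before readout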
Conditions: N2a cells, luminescence, normalized: DMSO 0%, 10 µM staurosporine 100%; series mostly up to 92.2 µM
Method in brief: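 Plated mouse neuroblastoma N2a cells received titrated compounds for 16 h in complete medium. Caspase activity was then detected with a peptide-aminoluciferin luminescent reagent.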

For Nc1nc(CC(=O)O)cs1, which outcome is on record?
The outcome was “inactive”.

Which outcome does the source give for CC(=O)CC(C)C here?
The outcome was “inactive”.

For CCCCC(CC)CO (stereo not drawn), which outcome is on record?
The outcome was “inactive”.

With CCCCC(=O)N(C)C as the molecule, how does the outcome read?
Its outcome is “inactive”.

For O=CNc1ccccc1, which outcome is on record?
Its outcome is “inactive”.

For Clc1ccc(Cl)c(Cl)c1Cl, which outcome is on record?
The outcome was “inactive”.

Which outcome does the source give for C=CCCCCCCC=C here?
The outcome was “inactive”.

For CCCCCCC=O, which outcome is on record?
The outcome was “inactive”.

With CCCCC(CC)COCC1CO1 (stereo not drawn) as the molecule, how does the outcome read?
The outcome was “inactive”.

Which outcome does the source give for Cc1cc(C)cc(N)c1 here?
The outcome was “inactive”.

Which outcome does the source give for C=CCOC(=O)COCCC(C)C here?
The outcome was “inactive”.

With O=C(O)CNC(=O)c1ccc(CO)o1 as the molecule, how does the outcome read?
The outcome was “inactive”.

For C=C(C)C(N)=O, which outcome is on record?
Its outcome is “inactive”.

With CCN(Cc1ccccc1)c1ccccc1 as the molecule, how does the outcome read?
The outcome was “inactive”.

With O=C(O)c1cccc(Cl)c1Cl as the molecule, how does the outcome read?
Its outcome is “inactive”.

Which outcome does the source give for CC(=O)c1cccc([N+](=O)[O-])c1 here?
The outcome was “inactive”.

For O=C(O)CNC(=O)c1ccc([N+](=O)[O-])cc1, which outcome is on record?
Its outcome is “inactive”.

For Nc1c(Cl)cc(Cl)cc1Cl, which outcome is on record?
The outcome was “inactive”.

With C=CCCCC as the molecule, how does the outcome read?
Its outcome is “inactive”.

Which outcome does the source give for NC(=O)c1cccc([N+](=O)[O-])c1 here?
The outcome was “inactive”.

With C=C(C)OC(C)=O as the molecule, how does the outcome read?
Its outcome is “inactive”.

Which outcome does the source give for CC(C)Cc1nccs1 here?
The outcome was “inactive”.

Which outcome does the source give for CC(C)c1ccccc1 here?
The outcome was “inactive”.

With CCOCCOCC as the molecule, how does the outcome read?
Its outcome is “inactive”.

Which outcome does the source give for CCC1CO1 (stereo not drawn) here?
The outcome was “inactive”.

Which outcome does the source give for NC(=O)CCCCC(N)=O here?
The outcome was “inactive”.

Which outcome does the source give for CCOC(C)(C)C here?
The outcome was “inactive”.

With CC(N)CN (stereo not drawn) as the molecule, how does the outcome read?
Its outcome is “inactive”.

With Cc1ccc(C(C)(C)C)cc1 as the molecule, how does the outcome read?
The outcome was “inactive”.

With Cc1ccc(C#N)cc1 as the molecule, how does the outcome read?
Its outcome is “inactive”.

Which outcome does the source give for Cc1ccc(C)cc1 here?
Its outcome is “inactive”.

Which outcome does the source give for CN(C)CCCCl here?
Its outcome is “inactive”.

Which outcome does the source give for CC(=O)c1nccs1 here?
Its outcome is “inactive”.

With CCc1ccccc1 as the molecule, how does the outcome read?
The outcome was “inactive”.

For CCCCC(C=O)CC (stereo not drawn), which outcome is on record?
The outcome was “inactive”.

Which outcome does the source give for CC(C)=C1CCC(C)CC1=O (stereo not drawn) here?
Its outcome is “inactive”.

For CCCCCCCCC, which outcome is on record?
The outcome was “inactive”.

Which outcome does the source give for C=CCCCCCC here?
The outcome was “inactive”.

Which outcome does the source give for Cc1ccc(C)c([N+](=O)[O-])c1 here?
The outcome was “inactive”.

Test: Cellular Toxicity (caspase-3) NIH 3T3 (AID 666);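 further: caspase signal read after 16 h compound exposure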
Conditions: NIH 3T3 caspase-3 activation, apoptosis/toxicity, 0% DMSO, 100% is 100 µM tamoxifen; series mostly up to 92.2 µM
Method in brief: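 Concentration-response qHTS in NIH 3T3 mouse fibroblasts scores caspase-3/7 activation as rising luminescence after 16 hr compound exposure. Signals are scaled between DMSO-only and 100 uM tamoxifen.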

With Nc1nc(CC(=O)O)cs1 as the molecule, how does the outcome read?
The outcome was “inactive”.

Which outcome does the source give for CC(=O)CC(C)C here?
The outcome was “inactive”.

For CCCCC(CC)CO (stereo not drawn), which outcome is on record?
The outcome was “inactive”.

For CCCCC(=O)N(C)C, which outcome is on record?
Its outcome is “inactive”.

With O=CNc1ccccc1 as the molecule, how does the outcome read?
The outcome was “inactive”.

With Clc1ccc(Cl)c(Cl)c1Cl as the molecule, how does the outcome read?
The outcome was “inactive”.

For C=CCCCCCCC=C, which outcome is on record?
The outcome was “inactive”.

For CCCCCCC=O, which outcome is on record?
The outcome was “inactive”.

For CCCCC(CC)COCC1CO1 (stereo not drawn), which outcome is on record?
The outcome was “inactive”.

Which outcome does the source give for Cc1cc(C)cc(N)c1 here?
The outcome was “inactive”.

With C=CCOC(=O)COCCC(C)C as the molecule, how does the outcome read?
Its outcome is “inactive”.

For O=C(O)CNC(=O)c1ccc(CO)o1, which outcome is on record?
The outcome was “inactive”.

Which outcome does the source give for C=C(C)C(N)=O here?
Its outcome is “inactive”.

For CCN(Cc1ccccc1)c1ccccc1, which outcome is on record?
The outcome was “inactive”.

For O=C(O)c1cccc(Cl)c1Cl, which outcome is on record?
The outcome was “inactive”.

Which outcome does the source give for CC(=O)c1cccc([N+](=O)[O-])c1 here?
The outcome was “inactive”.

For O=C(O)CNC(=O)c1ccc([N+](=O)[O-])cc1, which outcome is on record?
The outcome was “inactive”.

For Nc1c(Cl)cc(Cl)cc1Cl, which outcome is on record?
The outcome was “inactive”.

With C=CCCCC as the molecule, how does the outcome read?
The outcome was “inactive”.

Which outcome does the source give for NC(=O)c1cccc([N+](=O)[O-])c1 here?
The outcome was “inactive”.

For C=C(C)OC(C)=O, which outcome is on record?
The outcome was “inactive”.

For CC(C)Cc1nccs1, which outcome is on record?
The outcome was “inactive”.

With CC(C)c1ccccc1 as the molecule, how does the outcome read?
The outcome was “inactive”.

With CCOCCOCC as the molecule, how does the outcome read?
The outcome was “inactive”.

For CCC1CO1 (stereo not drawn), which outcome is on record?
Its outcome is “inactive”.

With NC(=O)CCCCC(N)=O as the molecule, how does the outcome read?
The outcome was “inactive”.

With CCOC(C)(C)C as the molecule, how does the outcome read?
Its outcome is “inactive”.

Which outcome does the source give for CC(N)CN (stereo not drawn) here?
The outcome was “inactive”.

For Cc1ccc(C(C)(C)C)cc1, which outcome is on record?
Its outcome is “inactive”.

For Cc1ccc(C#N)cc1, which outcome is on record?
The outcome was “inactive”.

Which outcome does the source give for Cc1ccc(C)cc1 here?
Its outcome is “inactive”.

For CN(C)CCCCl, which outcome is on record?
The outcome was “inactive”.

With CC(=O)c1nccs1 as the molecule, how does the outcome read?
The outcome was “inactive”.

With CCc1ccccc1 as the molecule, how does the outcome read?
The outcome was “inactive”.

For CCCCC(C=O)CC (stereo not drawn), which outcome is on record?
Its outcome is “inactive”.

Which outcome does the source give for CC(C)=C1CCC(C)CC1=O (stereo not drawn) here?
The outcome was “inactive”.

For CCCCCCCCC, which outcome is on record?
The outcome was “inactive”.

With C=CCCCCCC as the molecule, how does the outcome read?
Its outcome is “inactive”.

Which outcome does the source give for Cc1ccc(C)c([N+](=O)[O-])c1 here?
Its outcome is “inactive”.
